Measured values taken from PubChem BioAssay (NCI).
Compounds without any hit were thinned out: in the full panel of roughly 83,000, 20% have a hit.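 Single-dose data. Exposure time 48 hours. Values below 10 considered active.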 The source made the active and inactive calls.

test system: MDA-MB-468 breast; experiment: NCI-60 one-dose screen, 48 h (100 = growth as untreated, 0 = no growth, -100 = all killed); details: 10 µM unless noted

| SMILES | growth |
| --- | --- |
| C#C[C@]1(O)CC[C@H]2[C@@H]3CC=C4c5sc(-c6ccccn6)nc5CC[C@]4(C)[C@H]3CC[C@@]21C | 89.2% (inactive) |
| C=C1C(=O)O[C@H]2[C@H]1CC/C(COC(=O)CCC(=O)OC/C1=C/CC[C@@]3(C)O[C@H]3[C@H]3OC(=O)C(=C)[C@@H]3CC1)=C\CC[C@@]1(C)O[C@@H]21 | -39% (active) |
| CN1CCN(C(=O)[C@@]2(C)CC[C@]3(C)CC[C@]4(C)C(=CC[C@@H]5[C@@]6(C)CCC(=O)NC(C)(C)[C@@H]6CC[C@]54C)[C@@H]3C2)CC1 | 13.5% (inactive) |
| N=c1nc(N)ncn1-c1ccccc1 | 113% (inactive) |
